Screens as filed in PubChem BioAssay.
hiPSC survival = enhancers of human iPSC single-cell survival. hiPSC single-cell survival, ATPlite luminescence; 100% = ROCK inhibitor wells, 0% = DMSO. survival enhancement, % at 20 µM. 0.044% of 360,000 active. AID 602274; in the data active means survival enhancement above about 18%;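 further: cells exposed to compounds for 16 hours before the ATP read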
MIN6 prolif-1 = inducers of beta-cell replication in MIN6 cells | AID 2380 | proliferation, % at 10 µM | MIN6 cells proliferation, ATPlite luminescence, 48 h; cells starved in 0.2% serum; 100% = growth in 10% serum | 0.29% of 330,000 active;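 active means compounds whose signal lies at least 3.5 SD above the mean of all wells on their plate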;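 further: 0% = DMSO-treated cells in low-serum medium and 100% = 10% serum control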
TAG inh = triacylglycerol accumulation inhibition; H9c2 cells, Nile Red lipid (TAG) fluorescence; cells loaded with 200 µM oleic acid; inhibition, % at 12.5 µM; 0.66% of 230,000 active; AID 651582;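 active means pattern-corrected inhibition of lipid staining of at least 50% with the nuclear-stain viability signal not falling by more than 50%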;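 further: 0% = DMSO wells and 100% = triacsin C control wells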
MIN6 prolif-2 = MIN6 beta-cell replication induction, confirmed | proliferation increase, % at 50 µM | AID 463095 | 920 tested, under 10 active | MIN6 beta-cell proliferation, ATPlite luminescence, 48 h; cells kept in 0.2% serum; scaled between 0.2% and 10% serum | shares compounds with MIN6 prolif-1;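 active means proliferation increase above 40% at any of the four tested concentrations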
TAG conf = confirmation of triacylglycerol accumulation inhibitors. shares compounds with TAG inh. H9c2 lipid accumulation, Nile Red fluorescence; cells loaded with 200 µM oleic acid. inhibition, % at 12.5 µM. 71% of 990 active;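 active means mean inhibition across replicates of 40% or more; inactive means mean inhibition below 40%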;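 further: plate controls were DMSO only wells for no effect and Triacsin C treated wells for full effect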
Starred values were filed as active, the others as inactive. This is a sample that favours compounds with a hit; in the whole collection about 0.71% have one here.

How did COc1cc(-c2noc(C)c2/C=C/c2ccc(N)cc2)cc(OC)c1OC do in these assays?
hiPSC survival: -3; MIN6 prolif-1: -7; TAG inh: 28

What do the screens show for `O=C(NCc1ccco1)C(c1ccco1)N(Cc1cccs1)C(=O)Cn1nnc2ccccc21` (stereo unspecified)?
hiPSC survival: -1; MIN6 prolif-1: 8.0*; TAG inh: 5; MIN6 prolif-2: 0

Results for COc1ccc(-c2cc(C(F)F)n3ncc(C(=O)N4CCc5ccccc54)c3n2)cc1 ?
hiPSC survival: -5; MIN6 prolif-1: -3

How did COc1ccc(CN2C[C@@H](CO)O[C@@H](n3cnc4c(NC5CCC5)ncnc43)C2)cc1 do in these assays?
hiPSC survival: -1; TAG inh: 12

What do the screens show for `COc1ccc(-c2n[nH]c(=S)n2C2CCCCC2)cc1`?
hiPSC survival: 0; MIN6 prolif-1: 7.6*; TAG inh: 3; MIN6 prolif-2: -4

Results for COc1ccc(-c2nc(NC(=O)Cn3c(=O)oc4ccccc43)sc2C)cc1 ?
hiPSC survival: 2; MIN6 prolif-1: -6

Results for Cc1ccc(NC(=O)CSc2nnc(C)c(=O)n2N)cc1Cl ?
hiPSC survival: 0; MIN6 prolif-1: 3; TAG inh: 51*; TAG conf: 44*

What do the screens show for `Cc1ccc(C)c(C(O)c2ncc(-c3cccc(C(F)(F)F)c3)[nH]2)c1` (stereo unspecified)?
hiPSC survival: -2; TAG inh: -18

Results for O=C(Nc1ccc2c(c1)OCO2)c1csc([C@H]2C[C@H](O)[C@@H](CO)O2)n1 ?
hiPSC survival: 0; TAG inh: -6

Results for CO/N=C/c1c(C(=O)OC)nn(-c2ccccc2)c1Cl ?
hiPSC survival: 2; MIN6 prolif-1: 0; TAG inh: 1

How did COc1cc(OC)c(C2C=CC(=O)CC2)c(OC)c1 (stereo unspecified) do in these assays?
hiPSC survival: -1

Results for COCCNc1nc(NCc2ccc(NC(C)=O)cc2)c2sc(-c3ccccc3)cc2n1 ?
hiPSC survival: -5; TAG inh: 53*; TAG conf: 123*

Results for Nc1nc2cc3c(cc2cc1C(=O)NCc1ccc(F)cc1)OCO3 ?
hiPSC survival: 0

How did c1ccc(Nc2nc(N3CCNCC3)nc(N3CCOCC3)n2)cc1 do in these assays?
hiPSC survival: -3; MIN6 prolif-1: -5; TAG inh: 88*; TAG conf: 35

Results for CC(=NNC(=S)N(Cc1ccccn1)Cc1ccccn1)c1cnccn1 ?
hiPSC survival: -2; TAG inh: 29

What do the screens show for `Cn1c(OCC2CCCO2)nc2cc(-c3ccccc3)sc2c1=O` (stereo unspecified)?
hiPSC survival: 0; TAG inh: 3

What do the screens show for `CCc1nc2ccc(C(=O)N(CC)CCN(C)C)cn2c1N(CC)CCOC`?
hiPSC survival: 4; TAG inh: 6

Results for CNC(=S)N/N=C(\C)c1ccc(Cl)c(Cl)c1 ?
hiPSC survival: 0; MIN6 prolif-1: -4; TAG inh: 9

How did CCCn1c(SCC(=O)c2c(C)[nH]c(C)c2C(=O)OCC)nc2ccccc21 do in these assays?
hiPSC survival: 0; MIN6 prolif-1: 6.8*; MIN6 prolif-2: -4

What do the screens show for `Cc1ccc(-c2cc(C(F)F)n3ncc(C(=O)N4CCCc5ccccc54)c3n2)cc1`?
hiPSC survival: 4; MIN6 prolif-1: 7.8*; TAG inh: 60*; MIN6 prolif-2: -2; TAG conf: 30

How did O=c1[nH]c2ccc(Cl)cc2c(=O)n1Cc1ccco1 do in these assays?
hiPSC survival: 4; MIN6 prolif-1: 7.2*; TAG inh: 1; MIN6 prolif-2: -2

How did O=C(Nc1ccc(S(=O)(=O)N2CCCC2)cc1)C1CC(=O)N(CCc2ccccc2)C1 (stereo unspecified) do in these assays?
hiPSC survival: -2; TAG inh: 27

Results for CCc1nc2c(OCc3ccc(OC(F)F)cc3)cccn2c1N(C)C(=O)c1ccc(OC)cc1 ?
hiPSC survival: 0; TAG inh: 10

How did FC(F)(F)c1ccccc1Cc1c(-c2cccc(Cl)c2)nc2c3ccccc3ccn12 do in these assays?
hiPSC survival: 0

Results for C=CCNC(=O)c1c2c(nc3ccccc13)-c1ccccc1CC2 ?
hiPSC survival: 1; MIN6 prolif-1: 7.0*; TAG inh: -4; MIN6 prolif-2: -4

How did O=C(Nc1cccc2[nH]c([C@H]3C[C@H](O)[C@@H](CO)O3)nc12)NC(c1ccccc1)c1ccccc1 do in these assays?
hiPSC survival: 3; TAG inh: 7

What do the screens show for `O=[N+]([O-])c1ccc(NN=Cc2ccccc2)nc1`?
hiPSC survival: 0; TAG inh: 1

How did CCCCCCCCN1C(=O)[C@H](CC(=O)NCCCOCCCC)C[C@@]2(C(=O)OC)CCCCC=C12 do in these assays?
hiPSC survival: 0

How did Cc1cccc(Nc2nc(N)nc(-c3oc4ccccc4c3C)n2)c1 do in these assays?
hiPSC survival: 0; MIN6 prolif-1: -4; TAG inh: 20

Results for COc1cc(C2c3cc4c(cc3OC(C)(N3CCCC3)C2C)OCO4)cc(OC)c1OC (stereo unspecified) ?
hiPSC survival: -2; TAG inh: 56*; TAG conf: 56*

Results for O=S(=O)(c1ccccc1)N1CCN(c2cccc(Cl)c2)CC1 ?
hiPSC survival: 0; MIN6 prolif-1: 7.2*; MIN6 prolif-2: -6

How did Cc1cc(C)nc(NC(=NCCc2c[nH]c3ccccc23)NC(=O)Nc2cccc([N+](=O)[O-])c2)n1 do in these assays?
hiPSC survival: -1; MIN6 prolif-1: -4

What do the screens show for `CCCNC(=O)C1(C)CCCN(Cc2ccc(-c3ccccc3)o2)C1` (stereo unspecified)?
hiPSC survival: -2; TAG inh: -4

Results for CCCN1CCN(C(=O)c2ccc(S(=O)(=O)N(C)c3ccccc3OC)cc2)CC1 ?
hiPSC survival: 4; TAG inh: 0

How did CC(C)(C)N(NC(=O)OCc1ccccc1)C(=O)c1ccccc1 do in these assays?
hiPSC survival: 0; MIN6 prolif-1: 0

Results for O=C(NCc1ccccc1)/C(=C\c1ccc(F)cc1)NC(=O)c1ccco1 ?
hiPSC survival: -4; TAG inh: -16

Results for COc1ccc(N2CCN(C(=O)C(=O)c3cn(CC(=O)N4CCCC4)c4ccccc34)CC2)cc1 ?
hiPSC survival: 0; TAG inh: 21

Results for Cc1cc(NC(=O)CSc2nc(-c3cccs3)nc3ccccc23)no1 ?
hiPSC survival: -1; MIN6 prolif-1: -3; TAG inh: 78*; TAG conf: 73*

What do the screens show for `O=C(NCC1CCCCC1)c1csc([C@@H]2C[C@H](O)[C@@H](CO)O2)n1`?
hiPSC survival: -2; TAG inh: 3
